Assay results: PubChem BioAssay (EPA / NIEHS)
Where “and” joins values, the source holds several entries; their conditions need not be identical. Equal values may be shown once. Where a structure was tested more than once in an assay, its records may differ in their call. Calls of active or inactive are those of the source. How the source made its calls: active means hit-call score of the fitted dose curve at least 0.9, where 1 is the maximum; inactive means score below 0.9.

Experiments:
[1] = ATG_GLI_CIS: Attagene CIS-FACTORIAL HepG2 Assay for human Zinc Finger Protein GLI1 (AID 2282945); conditions: HepG2, Attagene cis-factorial reporter mRNA, GLI element; actives raise or lower the signal
How it was run: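 HepG2 cells transiently transfected with cis-promoter multiplexed reporter units report endogenous transcription factor activity. After 24 h chemical exposure, reporter mRNA was quantified by RT-PCR, 6-FAM labelling, HpaI digestion and capillary electrophoresis, with bidirectional fitting against DMSO.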

[2] = molecular target: Bile acid receptor (Homo sapiens) (UniProt Q96RI1); assay: ATG_IR1_CIS: Attagene CIS-FACTORIAL HepG2 Assay for human Nuclear Receptor Subfamily 1 Group H Member 4 (NR1H4), IR1 submotif (AID 2282946); conditions: IR1 reporter transcription, actives raise or lower the signal
Bile acid receptor (Homo sapiens), sequence (Q96RI1 whole entry, looked up): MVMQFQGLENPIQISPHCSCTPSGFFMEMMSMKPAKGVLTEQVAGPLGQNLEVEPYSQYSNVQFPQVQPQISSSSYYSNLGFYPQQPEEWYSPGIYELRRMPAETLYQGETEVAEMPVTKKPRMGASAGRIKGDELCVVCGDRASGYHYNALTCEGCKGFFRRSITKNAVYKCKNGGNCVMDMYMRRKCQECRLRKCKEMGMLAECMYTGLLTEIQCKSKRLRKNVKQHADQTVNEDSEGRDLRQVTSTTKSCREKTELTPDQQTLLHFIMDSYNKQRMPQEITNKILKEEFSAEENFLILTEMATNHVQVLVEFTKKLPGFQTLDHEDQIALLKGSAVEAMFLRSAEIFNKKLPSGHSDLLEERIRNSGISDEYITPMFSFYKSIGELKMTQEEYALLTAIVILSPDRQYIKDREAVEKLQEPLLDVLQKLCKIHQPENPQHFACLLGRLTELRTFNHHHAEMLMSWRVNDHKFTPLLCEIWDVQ
How it was run: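 Transient MRTU transfection, HepG2; 24 h dosing; RNA → RT-PCR → 6-FAM primer extension → HpaI digest → capillary electrophoresis fluorescence. Gain/loss of signal fitted relative to DMSO.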

[3] = ATG_GRE_CIS: Attagene CIS-FACTORIAL HepG2 Assay for human Glucocorticoid Response Elements (GRE) (AID 2282947); conditions: HepG2 GRE cis-reporter, Attagene multiplex mRNA; actives raise or lower the signal
How it was run: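 Following 24 h chemical exposure of transiently transfected HepG2 cells, total RNA was reverse-transcribed and reporter cDNA amplified, fluorescently labelled and sized by capillary electrophoresis. Signal gain or loss was fitted relative to DMSO vehicle.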

[4] = ATG_ISRE_CIS: Attagene CIS-FACTORIAL HepG2 Assay for human Interferon Regulatory Factor 1 (IRF1) binding to an Interferon-Stimulated Response Element (ISRE) (AID 2282948); conditions: HepG2 ISRE cis-reporter (Attagene), mRNA transcription readout; actives raise or lower the signal
How it was run: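 HepG2 cells transiently transfected with multiplexed cis-promoter reporter units; after 24 h compound exposure, reporter mRNA quantified by RT-PCR, FAM labelling, HpaI digestion and capillary electrophoresis. Bidirectional fit versus DMSO baseline.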

[5] = ATG_M_32_CIS: Attagene CIS-FACTORIAL HepG2 Assay for M32 Transcription Factor (Internal Marker) (AID 2282949); conditions: HepG2 Attagene cis-factorial M32 reporter, mRNA; actives raise or lower the signal;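 further: background control marker of the multiplexed CIS panel rather than a real target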
How it was run: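 Fluorescent capillary electrophoresis peaks of HpaI-digested, FAM-labelled RT-PCR reporter products give the signal. Source: transiently transfected human liver HepG2 cells, 24 h after chemical dosing; bidirectional fitting against DMSO.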

[6] = ATG_M_06_CIS: Attagene CIS-FACTORIAL HepG2 Assay for M06 Transcription Factor (Internal Marker) (AID 2282950); conditions: HepG2 Attagene CIS-FACTORIAL M06 internal marker reporter; actives raise or lower the signal
How it was run: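 Measured 24 h post-dosing in transiently transfected HepG2 cells, this internal-marker endpoint reports reporter mRNA via RT-PCR with fluorescent primer extension and capillary electrophoresis. DMSO served as negative control and baseline for bidirectional fitting.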

[7] = molecular target: Hypoxia-inducible factor 1-alpha (Homo sapiens) (UniProt Q16665); assay: ATG_HIF1a_CIS: Attagene CIS-FACTORIAL HepG2 Assay for human Hypoxia Inducible Factor 1 (HIF1A) (AID 2282951); conditions: HepG2 Attagene cis-factorial HIF1a reporter transcription; actives raise or lower the signal
Hypoxia-inducible factor 1-alpha (Homo sapiens), sequence (Q16665 whole entry, looked up): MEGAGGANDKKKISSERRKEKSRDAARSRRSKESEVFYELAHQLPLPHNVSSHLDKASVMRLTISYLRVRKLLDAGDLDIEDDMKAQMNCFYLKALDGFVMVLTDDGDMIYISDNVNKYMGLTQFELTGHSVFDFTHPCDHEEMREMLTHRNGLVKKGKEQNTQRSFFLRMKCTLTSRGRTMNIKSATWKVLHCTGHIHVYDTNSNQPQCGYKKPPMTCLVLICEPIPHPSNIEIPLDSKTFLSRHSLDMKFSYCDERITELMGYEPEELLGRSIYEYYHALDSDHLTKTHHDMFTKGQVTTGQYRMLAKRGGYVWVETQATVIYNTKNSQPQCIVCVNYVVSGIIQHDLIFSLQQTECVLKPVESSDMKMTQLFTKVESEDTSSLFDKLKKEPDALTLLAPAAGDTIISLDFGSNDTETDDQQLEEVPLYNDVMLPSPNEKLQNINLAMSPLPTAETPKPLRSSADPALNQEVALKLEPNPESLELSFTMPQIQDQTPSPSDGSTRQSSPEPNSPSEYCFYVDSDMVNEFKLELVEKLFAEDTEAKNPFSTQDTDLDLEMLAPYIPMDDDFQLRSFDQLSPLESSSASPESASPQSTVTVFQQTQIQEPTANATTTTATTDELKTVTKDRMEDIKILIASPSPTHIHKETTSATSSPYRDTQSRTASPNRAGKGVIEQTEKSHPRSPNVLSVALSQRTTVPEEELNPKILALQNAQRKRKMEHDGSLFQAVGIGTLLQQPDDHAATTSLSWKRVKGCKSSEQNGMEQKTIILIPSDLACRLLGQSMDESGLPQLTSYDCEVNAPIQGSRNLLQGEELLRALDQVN
How it was run: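 Dosed 24 h, transfected HepG2 cells yielded total RNA whose reporter transcripts were RT-PCR-amplified and sized by capillary electrophoresis using fluorescent labelling; DMSO defined baseline, with gain and loss of signal both fitted.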

[8] = molecular target: Hepatocyte nuclear factor 6 (Homo sapiens) (UniProt Q9UBC0); assay: ATG_HNF6_CIS: Attagene CIS-FACTORIAL HepG2 Assay for human Hepatocyte Nuclear Factor 6 (HNF6) (AID 2282952); conditions: HepG2 Attagene cis-factorial HNF6 reporter transcription; actives raise or lower the signal
Hepatocyte nuclear factor 6 (Homo sapiens), sequence (Q9UBC0 whole entry, looked up): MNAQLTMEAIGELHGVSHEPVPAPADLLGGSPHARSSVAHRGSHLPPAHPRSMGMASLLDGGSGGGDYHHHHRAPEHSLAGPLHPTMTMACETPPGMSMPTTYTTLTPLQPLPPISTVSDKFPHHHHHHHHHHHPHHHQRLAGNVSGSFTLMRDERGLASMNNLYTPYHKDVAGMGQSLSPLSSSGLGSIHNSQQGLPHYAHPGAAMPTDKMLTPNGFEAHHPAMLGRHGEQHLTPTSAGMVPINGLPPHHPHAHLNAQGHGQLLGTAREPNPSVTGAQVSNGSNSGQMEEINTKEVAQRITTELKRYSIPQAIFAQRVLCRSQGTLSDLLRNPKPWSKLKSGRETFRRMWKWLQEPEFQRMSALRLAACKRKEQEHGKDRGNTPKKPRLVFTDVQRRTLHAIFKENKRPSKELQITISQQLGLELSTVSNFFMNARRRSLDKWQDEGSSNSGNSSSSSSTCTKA
How it was run: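 Multiplexed mRNA reporter assay in transfected HepG2; 24 h dosing; RT-PCR plus capillary electrophoresis fluorescence; DMSO-referenced bidirectional curve fitting.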

[9] = molecular target: Heat shock factor protein 1 (Homo sapiens) (UniProt Q00613); assay: ATG_HSE_CIS: Attagene CIS-FACTORIAL HepG2 Assay for human Heat Shock Transcription Factor 1 (HSE) (AID 2282953); conditions: HepG2 HSE cis-reporter, Attagene RNA transcription; actives raise or lower the signal
Heat shock factor protein 1 (Homo sapiens), sequence (Q00613 whole entry, looked up): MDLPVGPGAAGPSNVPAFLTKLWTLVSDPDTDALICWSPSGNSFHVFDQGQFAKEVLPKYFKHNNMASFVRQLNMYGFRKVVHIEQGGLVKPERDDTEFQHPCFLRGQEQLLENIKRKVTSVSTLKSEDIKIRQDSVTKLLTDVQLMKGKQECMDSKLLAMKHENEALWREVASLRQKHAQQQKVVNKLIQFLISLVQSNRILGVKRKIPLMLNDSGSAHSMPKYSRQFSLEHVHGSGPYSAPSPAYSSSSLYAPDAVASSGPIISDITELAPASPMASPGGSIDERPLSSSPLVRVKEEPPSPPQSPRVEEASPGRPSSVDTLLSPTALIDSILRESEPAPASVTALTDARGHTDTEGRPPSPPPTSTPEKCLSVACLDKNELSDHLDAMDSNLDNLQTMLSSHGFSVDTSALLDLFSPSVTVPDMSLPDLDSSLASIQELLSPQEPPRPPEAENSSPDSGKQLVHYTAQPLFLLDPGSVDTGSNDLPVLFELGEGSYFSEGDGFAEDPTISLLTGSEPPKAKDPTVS
How it was run: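 Reporter mRNA induction in HepG2 is measured 24 h after dosing, using transiently transfected multiplexed cis-regulated reporter units. Signal comes from capillary electrophoresis of labelled RT-PCR products, with DMSO as negative control.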

[10] = ATG_MRE_CIS: Attagene CIS-FACTORIAL HepG2 Assay for human Metal Responsive Element (MRE) (AID 2282954); conditions: HepG2 MRE cis-reporter transcription, Attagene multiplex; actives raise or lower the signal
How it was run: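 Step one: transfect HepG2 with cis-regulated reporter units. Step two: dose 24 h. Step three: isolate RNA, RT-PCR, 6-FAM label, HpaI digest, capillary electrophoresis. Fit bidirectionally to DMSO.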

[11] = ATG_PBREM_CIS: Attagene CIS-FACTORIAL HepG2 Assay for human Phenobarbital-responsive Enhancer Module (PBREM) (AID 2282955); conditions: HepG2 PBREM cis-reporter, Attagene multiplexed transcription; actives raise or lower the signal
How it was run: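 Transfected liver-derived HepG2 cells exposed 24 h; PBREM reporter transcript quantified via RT-PCR and capillary electrophoresis, with activity in either direction referenced to DMSO.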

[12] = molecular target: Paired box protein Pax-6 (Homo sapiens) (UniProt P26367); assay: ATG_Pax6_CIS: Attagene CIS-FACTORIAL HepG2 Assay for human Paired Box 6 (PAX6) (AID 2282956); conditions: HepG2 CIS-FACTORIAL PAX6 reporter transcription, RNA readout; actives raise or lower the signal
Paired box protein Pax-6 (Homo sapiens), sequence (P26367 whole entry, looked up): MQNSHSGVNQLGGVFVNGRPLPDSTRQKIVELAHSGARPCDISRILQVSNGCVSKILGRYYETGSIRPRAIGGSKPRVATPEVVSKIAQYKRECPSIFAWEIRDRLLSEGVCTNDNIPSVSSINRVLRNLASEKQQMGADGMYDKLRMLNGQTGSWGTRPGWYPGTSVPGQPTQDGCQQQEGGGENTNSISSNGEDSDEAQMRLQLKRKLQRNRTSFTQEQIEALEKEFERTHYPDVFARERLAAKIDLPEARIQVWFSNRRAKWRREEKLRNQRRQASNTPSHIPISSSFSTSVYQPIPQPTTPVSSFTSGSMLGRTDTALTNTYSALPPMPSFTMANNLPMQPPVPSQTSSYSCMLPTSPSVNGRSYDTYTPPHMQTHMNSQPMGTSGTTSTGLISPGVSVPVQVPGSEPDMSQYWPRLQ
How it was run: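 HepG2 cells transiently transfected with multiplexed cis-promoter reporter units (endogenous TF activity) were dosed for 24 h. Reporter mRNA was quantified by RT-PCR, 6-FAM labeling, HpaI digestion and capillary electrophoresis; bidirectional fitting versus DMSO baseline.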

[13] = ATG_PXRE_CIS: Attagene CIS-FACTORIAL HepG2 Assay for human Pregnane X Receptor Element (PXRE) (AID 2282957); conditions: HepG2 Attagene CIS-FACTORIAL PXRE reporter, mRNA; actives raise or lower the signal
How it was run: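 Cells: HepG2, transiently transfected reporter units under cis promoter control. Exposure: 24 h. Detection: reporter mRNA via RT-PCR/CE fluorescence; bidirectional fitting, DMSO-referenced.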

[14] = ATG_PPRE_CIS: Attagene CIS-FACTORIAL HepG2 Assay for human Peroxisome Proliferator-activated Response Element (PPRE) (AID 2282958); conditions: HepG2 PPRE cis-element reporter, Attagene transcription factor profiling; actives raise or lower the signal
How it was run: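 Measured endpoint: PPRE-controlled reporter mRNA, detected by RT-PCR and capillary electrophoresis fluorescence, from transiently transfected HepG2 cells 24 h after dosing. Curves fitted in both directions using DMSO baseline.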

[15] = ATG_RORE_CIS: Attagene CIS-FACTORIAL HepG2 Assay for human RAR-related Orphan Receptor Element (RORE) (AID 2282959); conditions: HepG2 Attagene cis-factorial RORE reporter, mRNA; actives raise or lower the signal
How it was run: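 Transiently transfected HepG2 reporter cells were treated 24 h. Reporter transcripts were detected by RT-PCR and capillary electrophoresis, with bidirectional fitting against DMSO.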

[16] = ATG_Sox_CIS: Attagene CIS-FACTORIAL HepG2 Assay for human SRY-box transcription factor (SOX) (AID 2282960); conditions: HepG2 Attagene cis-factorial SOX reporter, mRNA; actives raise or lower the signal
How it was run: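 Gain- or loss-of-signal endpoint, fitted bidirectionally with DMSO as negative control. Based on reporter mRNA from transfected HepG2 cells harvested 24 h post-treatment and quantified via RT-PCR and capillary electrophoresis.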

[17] = molecular target: Transcription factor Sp1 (Homo sapiens) (UniProt P08047); assay: ATG_Sp1_CIS: Attagene CIS-FACTORIAL HepG2 Assay for human Specificity Protein 1 (Sp1) (AID 2282961); conditions: HepG2 Sp1 cis-reporter transcription, actives raise or lower the signal
Transcription factor Sp1 (Homo sapiens), sequence (P08047 whole entry, looked up, the tested form may be a part): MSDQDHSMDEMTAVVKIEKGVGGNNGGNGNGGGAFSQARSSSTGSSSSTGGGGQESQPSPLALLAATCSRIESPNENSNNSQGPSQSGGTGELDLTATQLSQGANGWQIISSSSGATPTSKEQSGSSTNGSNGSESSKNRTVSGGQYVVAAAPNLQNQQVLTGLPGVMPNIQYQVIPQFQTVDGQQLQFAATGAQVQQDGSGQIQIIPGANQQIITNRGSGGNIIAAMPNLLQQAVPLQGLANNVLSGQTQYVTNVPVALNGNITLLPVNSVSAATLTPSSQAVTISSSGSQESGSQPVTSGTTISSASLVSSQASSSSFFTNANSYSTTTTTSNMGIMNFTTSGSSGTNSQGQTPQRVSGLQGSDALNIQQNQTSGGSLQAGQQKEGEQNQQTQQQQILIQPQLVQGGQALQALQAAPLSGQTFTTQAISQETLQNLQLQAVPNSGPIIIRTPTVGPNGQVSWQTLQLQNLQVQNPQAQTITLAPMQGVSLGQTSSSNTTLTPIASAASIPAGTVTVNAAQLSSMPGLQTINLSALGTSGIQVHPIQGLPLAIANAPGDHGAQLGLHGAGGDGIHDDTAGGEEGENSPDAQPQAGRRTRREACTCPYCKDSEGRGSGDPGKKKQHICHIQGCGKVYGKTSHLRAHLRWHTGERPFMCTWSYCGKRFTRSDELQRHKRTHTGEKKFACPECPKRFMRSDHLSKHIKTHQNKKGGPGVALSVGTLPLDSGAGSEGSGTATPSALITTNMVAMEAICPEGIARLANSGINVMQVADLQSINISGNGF
How it was run: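 Endpoint reflects endogenous Sp1 transcriptional activity, not an exogenous fusion protein: HepG2 cells with transfected cis-regulated reporters, 24 h dosing, RT-PCR/capillary electrophoresis mRNA read-out, DMSO-normalised bidirectional fit.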

[18] = ATG_SREBP_CIS: Attagene CIS-FACTORIAL HepG2 Assay for human Sterol Regulatory Element Binding (SREBP) (AID 2282962); conditions: HepG2 Attagene cis-factorial SREBP reporter, mRNA; actives raise or lower the signal
How it was run: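 HepG2 cells transiently transfected with multiplexed cis-element reporter units report endogenous transcription factor activity. After 24 h of chemical exposure, reporter mRNA was quantified by RT-PCR, 6-FAM labelling, HpaI digestion and capillary electrophoresis; bidirectional fits used DMSO as baseline.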

[19] = ATG_TA_CIS: Attagene CIS-FACTORIAL HepG2 Assay for human TA Basal Promoter (AID 2282964); conditions: HepG2 Attagene CIS-factorial TA basal promoter reporter; actives raise or lower the signal
How it was run: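 Cis-factorial format in HepG2: reporters report endogenous factors, not chimeric Gal4 fusions. After 24 h treatment, reporter transcripts were measured by RT-PCR-capillary electrophoresis fluorescence, analysed bidirectionally versus DMSO.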

[20] = molecular target: Signal transducer and activator of transcription 3 (Homo sapiens) (UniProt P40763); assay: ATG_STAT3_CIS: Attagene CIS-FACTORIAL HepG2 Assay for human Signal Transducer and Activator of Transcription 3 (STAT3) (AID 2282963); conditions: HepG2, Attagene cis-factorial STAT3 reporter transcription; actives raise or lower the signal
Signal transducer and activator of transcription 3 (Homo sapiens), sequence (P40763 whole entry, looked up): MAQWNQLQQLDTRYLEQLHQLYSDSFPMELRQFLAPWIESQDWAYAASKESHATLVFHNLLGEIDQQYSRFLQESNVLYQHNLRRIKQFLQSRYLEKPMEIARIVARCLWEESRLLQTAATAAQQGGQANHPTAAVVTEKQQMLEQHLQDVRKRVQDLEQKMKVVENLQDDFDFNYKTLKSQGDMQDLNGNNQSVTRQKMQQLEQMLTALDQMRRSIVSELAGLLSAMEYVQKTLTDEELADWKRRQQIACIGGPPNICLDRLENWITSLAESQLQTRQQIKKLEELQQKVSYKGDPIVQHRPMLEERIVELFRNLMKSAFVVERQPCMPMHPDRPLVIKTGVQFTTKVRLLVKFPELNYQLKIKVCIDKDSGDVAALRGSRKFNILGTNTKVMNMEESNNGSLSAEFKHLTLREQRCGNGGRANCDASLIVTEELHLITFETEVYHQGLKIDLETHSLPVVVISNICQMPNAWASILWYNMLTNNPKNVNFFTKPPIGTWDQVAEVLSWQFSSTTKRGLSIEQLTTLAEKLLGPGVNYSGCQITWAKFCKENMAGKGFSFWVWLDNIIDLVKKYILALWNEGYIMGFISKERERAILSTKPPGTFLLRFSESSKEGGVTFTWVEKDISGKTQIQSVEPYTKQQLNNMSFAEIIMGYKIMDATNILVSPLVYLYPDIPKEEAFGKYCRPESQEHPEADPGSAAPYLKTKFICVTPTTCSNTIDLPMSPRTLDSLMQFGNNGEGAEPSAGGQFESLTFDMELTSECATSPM
How it was run: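 Transcript-level reporter assay. HepG2 transient MRTU transfection, 24 h exposure, fluorescence detection after RT-PCR and CE; DMSO baseline.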

Measured: AC50

C=CC/C=C/C/C=C/C/C=C/C
not listed: [20]
inactive: all other assays above

c1ccc(-c2ccccc2-c2ccccc2)cc1
active: [2] 27.1 µM | [4] 100 µM | [13] 5.73 µM | [17] 100 µM | [18] 100 µM
inactive: all other assays above

O=C(OCCOCCOCCOC(=O)c1ccccc1)c1ccccc1
inactive: all assays above

O=S(=O)(O)C(F)(F)C(F)(F)C(F)(F)C(F)(F)C(F)(F)C(F)(F)C(F)(F)F
active: [5] 149 µM | [8] 157 µM | [13] 20.3 µM and 19.7 µM | [14] 61.2 µM | [18] 150 µM | [19] 159 µM
inactive: [1] | [2] | [3] | [4] | [5] | [6] | [7] | [8] | [9] | [10] | [11] | [12] | [14] | [15] | [16] | [17] | [18] | [19]

OCC(F)(F)C(F)(F)C(F)(F)C(F)(F)C(F)(F)C(F)(F)F
active: [11] 282 µM | [13] 242 µM | [18] 234 µM
not listed: [20]
inactive: all other assays above

FC(F)(F)C(F)(F)C(F)(F)C(F)(F)C(F)(F)CCI
active: [13] 39.9 µM
not listed: [20]
inactive: all other assays above

OCC(F)(F)C(F)(F)C(F)(F)C(F)(F)C(F)(F)C(F)F
inactive: all assays above

CCCCCCOC(=O)c1ccccc1
inactive: all assays above
